Assay [1] deals with Cell division control protein 42 homolog (Homo sapiens) (UniProt P60953). The experiment in a line: activated mutant Cdc42 GTP-binding inhibitors, dose response, biochemical, multiplex bead flow cytometry, Bodipy-FL-GTP (AID 1333;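 active = fitted half-maximal concentration within the tested dose range, moderate curve steepness, a statistically real signal drop, and little compound fluorescence or tag-binding interference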). On the technique in general: In flow cytometry, cells or beads pass a laser one at a time.
Chain of Cell division control protein 42 homolog (Homo sapiens) (P60953 whole entry, looked up): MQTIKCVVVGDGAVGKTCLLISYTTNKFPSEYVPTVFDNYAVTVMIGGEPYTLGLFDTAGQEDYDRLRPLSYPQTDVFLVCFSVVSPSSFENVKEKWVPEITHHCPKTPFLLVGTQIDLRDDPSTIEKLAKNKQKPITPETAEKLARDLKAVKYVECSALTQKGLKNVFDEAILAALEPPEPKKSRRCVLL
Assay [2] shares this target. The experiment in a line: wildtype Cdc42 GTP-binding inhibitors, dose response, biochemical, multiplex bead flow cytometry, Bodipy-FL-GTP (AID 1334;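 active = fitted half-maximal concentration within the tested range, moderate curve steepness, significant signal drop, and little compound fluorescence or bead-linkage interference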). The settings on record: bead-based flow cytometry, Bodipy-FL-GTP binding to GST-Cdc42; at 100 µM (top of the series) unless noted.
For assay [3], the target named is GTPase HRas (Homo sapiens) (UniProt P01112). The experiment in a line: inhibitors of GTP binding to wildtype Ras, dose response, biochemical, multiplex bead flow cytometry (AID 1335;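 active = fitted half-maximal concentration within 10 nM to 100 µM, steepness 0.5 to 2, significant signal drop, low assay interference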). Conditions: bead-based flow cytometry, Bodipy-GTP binding to GST-Ras; at 100 µM (top of the series) unless noted.
Chain of GTPase HRas (Homo sapiens) (P01112 whole entry, looked up): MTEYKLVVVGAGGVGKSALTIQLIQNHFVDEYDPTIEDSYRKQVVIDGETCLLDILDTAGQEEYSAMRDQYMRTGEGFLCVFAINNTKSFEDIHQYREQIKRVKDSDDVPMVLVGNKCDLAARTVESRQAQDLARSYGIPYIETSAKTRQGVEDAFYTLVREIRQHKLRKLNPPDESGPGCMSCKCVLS
The subject of assay [4] is Ras-related protein Rab-7a (dog), GTP binding. Put plainly: Rab7 GTP binding inhibitors, potency, dose response, biochemical, wildtype, multiplex bead flow cytometry (AID 1336).
Assay [5] has as its target Ras-related C3 botulinum toxin substrate 1 (Homo sapiens) (UniProt P63000). The experiment in a line: wildtype Rac1 GTP binding inhibitors, dose response, biochemical, multiplex bead flow cytometry (AID 1340;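 active = dose curve with midpoint inside tested range, moderate steepness, plateau gap beyond fit error, low compound glow and bead-link interference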). The settings on record: GST-Rac1 beads, Bodipy-FL-GTP binding; at 100 µM (top of the series) unless noted.
The target of assay [6] is GTPase HRas (Homo sapiens) (UniProt P01112). The experiment in a line: activated Ras mutant GTP binding inhibitors, dose response, biochemical, multiplex bead flow cytometry (AID 1341;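 active = dose-response curve with midpoint inside the tested range, moderate steepness, significant amplitude and little compound fluorescence or bead-attachment interference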;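 note: GST-tagged constitutively activated Ras mutant immobilized on beads and multiplexed with other GTPases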).

For part of these data: Potency and affinity values are given separately. Activity calls are given as the source filed them. Unless noted, the rule behind the calls is not given here.

Turning to `O=C(COc1ccccc1[N+](=O)[O-])Nc1cc(Cl)ccc1C(=O)O`, the molecule was called inactive in assay [1], in assay [4] and in assay [6]. For the same molecule, the fluorescence, percent of control (lower = inhibition) in assay [2] came out at 32.7%. The molecule further displayed a GTP binding, percent of control in assay [3] of 75.6%. The same molecule yielded a GTP binding signal, raw median fluorescence (lower = inhibition) (MCF (arbitrary fluorescence units)) in assay [5] of 215.

On to `FC(F)(F)c1cccc(NC(=S)NNC(=S)NCc2ccccc2)c1`, for which the molecule was classed as inactive in assay [1], in assay [4] and in assay [6]. For the same molecule, the fluorescence, percent of control (lower = inhibition) in assay [2] came to 30.7%. The molecule also gave a GTP binding, percent of control in assay [3] of 81.8%. In addition, the GTP binding signal, raw median fluorescence (lower = inhibition) (MCF (arbitrary fluorescence units)) in assay [5] was found to be 222.

Take `O=C(O)c1ccc(CNCc2ccc(F)cc2)s1`: the molecule was classed as inactive in assay [1], in assay [4] and in assay [6]. Also, the fluorescence, percent of control (lower = inhibition) in assay [2] worked out at 61.1%. Besides, the GTP binding, percent of control in assay [3] stood at 84.5%. Besides, in assay [5], the GTP binding signal, raw median fluorescence (lower = inhibition) (MCF (arbitrary fluorescence units)) turned out to be 34.7.

As for `COc1cc(/C=C2/C(C)=C(C#N)c3nc(N)c(C#N)c(C)c32)ccc1OCC(=O)O`, the call in assay [1], in assay [4] and in assay [6] was inactive. In addition, in assay [2], the fluorescence, percent of control (lower = inhibition) stood at 25.9%. The molecule further registered a GTP binding, percent of control in assay [3] of 62%. For the same molecule, the GTP binding signal, raw median fluorescence (lower = inhibition) (MCF (arbitrary fluorescence units)) in assay [5] worked out at 161.

In the case of `Cc1cccc(CSCc2ccc(C(=O)O)o2)c1`, the result in assay [1], in assay [4] and in assay [6] was inactive. Also, the fluorescence, percent of control (lower = inhibition) in assay [2] came out at 58.1%. Moreover, the GTP binding, percent of control in assay [3] was 86.9%. The molecule also returned a GTP binding signal, raw median fluorescence (lower = inhibition) (MCF (arbitrary fluorescence units)) in assay [5] of 28.5.

On to `COc1ccc(CCn2c(C(C)C)nc3c(c(=O)c4ccccc4n3C)c2=O)cc1`, for which the outcome in assay [1], in assay [4] and in assay [6] was inactive. The fluorescence, percent of control (lower = inhibition) in assay [2] came to 34.5%. The molecule further showed a GTP binding, percent of control in assay [3] of 82.6%. This molecule gave a GTP binding signal, raw median fluorescence (lower = inhibition) (MCF (arbitrary fluorescence units)) in assay [5] of 241.

Consider `CCc1nnc(NC(=O)CSc2nnc(CNc3ccc(F)cc3)n2C2CCCCC2)s1`, for which the outcome in assay [1], in assay [4] and in assay [6] was inactive. Further, the fluorescence, percent of control (lower = inhibition) in assay [2] worked out at 52%. In assay [3], the GTP binding, percent of control was found to be 72.6%. The same molecule gave a GTP binding signal, raw median fluorescence (lower = inhibition) (MCF (arbitrary fluorescence units)) in assay [5] of 0.

On to `COc1cc2[nH]c(=S)nc(NCC3CCCO3)c2cc1OC` (stereo unspecified), for which the outcome in assay [1], in assay [4] and in assay [6] was inactive. For the same molecule, the fluorescence, percent of control (lower = inhibition) in assay [2] stood at 59.4%. The molecule further returned a GTP binding, percent of control in assay [3] of 152%. The GTP binding signal, raw median fluorescence (lower = inhibition) (MCF (arbitrary fluorescence units)) in assay [5] stood at 177.

Regarding `Cc1ccc(NC(=O)CS(=O)(=O)c2c[nH]c3ccccc23)c(C)c1`, the outcome in assay [1], in assay [4] and in assay [6] was inactive. Also, the fluorescence, percent of control (lower = inhibition) in assay [2] turned out to be 46%. The molecule also came in with a GTP binding, percent of control in assay [3] of 62.9%. The GTP binding signal, raw median fluorescence (lower = inhibition) (MCF (arbitrary fluorescence units)) in assay [5] was found to be 184.

As for `Nc1nc2c(c(=O)[nH]1)C(c1cccc3ccccc13)C1=C(N2)c2ccccc2C1=O` (stereo unspecified), the result in assay [1], in assay [4] and in assay [6] was inactive. Also, the fluorescence, percent of control (lower = inhibition) in assay [2] stood at 31%. This molecule yielded a GTP binding, percent of control in assay [3] of 75.5%. Moreover, the GTP binding signal, raw median fluorescence (lower = inhibition) (MCF (arbitrary fluorescence units)) in assay [5] is 204.

In the case of `COc1cccc(-n2c(SCC(=O)NCCC3=CCCCC3)nc3n[nH]c(C)c3c2=N)c1`, the molecule was classed as inactive in assay [1], in assay [4] and in assay [6]. In assay [2], the fluorescence, percent of control (lower = inhibition) turned out to be 70.4%. Besides, the GTP binding, percent of control in assay [3] worked out at 132%. In assay [5], the GTP binding signal, raw median fluorescence (lower = inhibition) (MCF (arbitrary fluorescence units)) is 140.

With `O=C(O)c1cccnc1SCc1ccc([N+](=O)[O-])cc1`, the call in assay [1], in assay [4] and in assay [6] was inactive. Besides, the fluorescence, percent of control (lower = inhibition) in assay [2] was found to be 71.2%. For the same molecule, the GTP binding, percent of control in assay [3] was 92%. The GTP binding signal, raw median fluorescence (lower = inhibition) (MCF (arbitrary fluorescence units)) in assay [5] amounted to 45.6.

As for `COc1ccc(S(=O)(=O)Cc2ccc(C(=O)N3CCN(c4cccc(C)c4C)CC3)o2)cc1`, the result in assay [1], in assay [4] and in assay [6] was inactive. Moreover, in assay [2], the fluorescence, percent of control (lower = inhibition) amounted to 41.5%. This molecule also came in with a GTP binding, percent of control in assay [3] of 62.1%. Moreover, the GTP binding signal, raw median fluorescence (lower = inhibition) (MCF (arbitrary fluorescence units)) in assay [5] was determined as 171.

Consider `O=C(C#Cc1cccc(O)c1)c1ccc([N+](=O)[O-])cc1`, for which the molecule was called inactive in assay [1], in assay [4] and in assay [6]. Further, the fluorescence, percent of control (lower = inhibition) in assay [2] came to 71.6%. Moreover, the GTP binding, percent of control in assay [3] was 196%. In assay [5], the GTP binding signal, raw median fluorescence (lower = inhibition) (MCF (arbitrary fluorescence units)) is 138.

As to `O=C(CSc1ccc2nnc(-c3cccc(F)c3)n2n1)N1CCCc2ccccc21`, the call in assay [1], in assay [4] and in assay [6] was inactive. In assay [2], the fluorescence, percent of control (lower = inhibition) was 37.7%. The molecule further registered a GTP binding, percent of control in assay [3] of 83%. In assay [5], this molecule registered a GTP binding signal, raw median fluorescence (lower = inhibition) (MCF (arbitrary fluorescence units)) of 209.

Take `Cc1cccc(CCSc2ncccc2C(=O)O)c1`: the call in assay [1], in assay [4] and in assay [6] was inactive. Also, in assay [2], the fluorescence, percent of control (lower = inhibition) came to 119%. In assay [3], this molecule showed a GTP binding, percent of control of 320%. The same molecule yielded a GTP binding signal, raw median fluorescence (lower = inhibition) (MCF (arbitrary fluorescence units)) in assay [5] of 97.

For the origin of these results see PubChem BioAssay.
